{"source": "PubChem BioAssay (NCATS)", "key": {"[1]": {"biological_target": "Lysosomal acid glucosylceramidase (Homo sapiens) (UniProt P04062)", "sequence (P04062 whole entry, looked up)": "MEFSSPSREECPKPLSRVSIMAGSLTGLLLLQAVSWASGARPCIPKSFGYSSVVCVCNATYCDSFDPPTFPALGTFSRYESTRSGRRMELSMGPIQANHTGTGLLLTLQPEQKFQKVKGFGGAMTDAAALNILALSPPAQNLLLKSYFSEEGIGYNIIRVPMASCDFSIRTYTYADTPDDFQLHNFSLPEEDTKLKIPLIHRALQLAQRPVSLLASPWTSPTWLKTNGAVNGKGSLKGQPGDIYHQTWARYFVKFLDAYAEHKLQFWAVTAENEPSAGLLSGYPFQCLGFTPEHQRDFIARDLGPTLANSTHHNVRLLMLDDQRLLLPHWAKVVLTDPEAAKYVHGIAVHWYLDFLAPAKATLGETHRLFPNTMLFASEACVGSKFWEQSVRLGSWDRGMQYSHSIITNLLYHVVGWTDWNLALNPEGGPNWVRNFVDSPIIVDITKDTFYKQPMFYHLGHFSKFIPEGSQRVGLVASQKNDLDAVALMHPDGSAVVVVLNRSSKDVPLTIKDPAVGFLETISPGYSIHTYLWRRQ", "experiment": "Glucocerebrosidase-p2 (AID 348; in the data active means potency below about 10 µM; on all read-outs here: potency means the concentration at half of the fitted maximal effect)", "conditions": "purified GBA, blue fluorogenic substrate, 40 min", "method_in_brief": "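Compounds titrated from 0.6 nM upwards against 0.2 nM enzyme in pH 5.9 citric acid/KH2PO4, taurocholate, tween-20; blue fluorogenic substrate 80 uM, 40 min room temperature, stopped and read Ex 365/Em 440 for AC50.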"}, "[2]": {"experiment": "AP1 Signaling Pathway (AID 357); on all read-outs here: on the % scale 0 is the no-effect control and ±100 the full control effect", "conditions": "ME-180 AP-1-bla reporter, EGF-induced, beta-lactamase ratio, 5 h; at 7.69 µM (top of the series) unless noted", "method_in_brief": "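In this screen, ME-180 cells in Opti-MEM with 0.5% dialyzed FBS received EC50 EGF and compound titrations for 5 h. AP-1 reporter beta-lactamase was detected via CCF4 ratio, giving AC50 for positive and negative modulators.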"}, "[3]": {"experiment": "NFAT Signaling Pathway (AID 444);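 on all read-outs here: carbachol stimulus at about its EC50 of 1 µM final; on the % scale 0 is the no-effect control and ±100 the full control effect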", "conditions": "Jurkat NFAT-bla M1, carbachol, beta-lactamase ratio, 5 h; at 7.69 µM (top of the series) unless noted", "method_in_brief": "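Jurkat cells carrying an NFAT-driven β-lactamase reporter and co-transfected muscarinic M1 receptor were treated with compound plus carbachol (1 uM final, an EC50 level) for 5 h at 37 °C. CCF4 loading followed for 1 h at RT; 460/530 nm ratio gave %activity.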"}, "[4]": {"experiment": "Stat Signaling Pathway (AID 446);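 on all read-outs here: ME-180 cervical cancer cells given 40 pM IL-6 alongside compound; on the % scale 0 is the no-effect control and ±100 the full control effect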", "conditions": "ME-180 SIE beta-lactamase reporter, IL-6 stimulated, 5 h; at 7.69 µM (top of the series) unless noted", "method_in_brief": "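ME-180 SIE-bla cells; overnight plating; cpd + IL-6 40 pM, 5 h, 37 C; LiveBLAzer 2.5 h RT; 460/530 nm emission ratio. Normalized to 300 pM IL-6 and 125 nM JAK inhibitor controls.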"}, "[5]": {"biological_target": "Glucocorticoid receptor (Homo sapiens) (UniProt P04150)", "sequence (P04150 whole entry, looked up, the tested form may be a part)": "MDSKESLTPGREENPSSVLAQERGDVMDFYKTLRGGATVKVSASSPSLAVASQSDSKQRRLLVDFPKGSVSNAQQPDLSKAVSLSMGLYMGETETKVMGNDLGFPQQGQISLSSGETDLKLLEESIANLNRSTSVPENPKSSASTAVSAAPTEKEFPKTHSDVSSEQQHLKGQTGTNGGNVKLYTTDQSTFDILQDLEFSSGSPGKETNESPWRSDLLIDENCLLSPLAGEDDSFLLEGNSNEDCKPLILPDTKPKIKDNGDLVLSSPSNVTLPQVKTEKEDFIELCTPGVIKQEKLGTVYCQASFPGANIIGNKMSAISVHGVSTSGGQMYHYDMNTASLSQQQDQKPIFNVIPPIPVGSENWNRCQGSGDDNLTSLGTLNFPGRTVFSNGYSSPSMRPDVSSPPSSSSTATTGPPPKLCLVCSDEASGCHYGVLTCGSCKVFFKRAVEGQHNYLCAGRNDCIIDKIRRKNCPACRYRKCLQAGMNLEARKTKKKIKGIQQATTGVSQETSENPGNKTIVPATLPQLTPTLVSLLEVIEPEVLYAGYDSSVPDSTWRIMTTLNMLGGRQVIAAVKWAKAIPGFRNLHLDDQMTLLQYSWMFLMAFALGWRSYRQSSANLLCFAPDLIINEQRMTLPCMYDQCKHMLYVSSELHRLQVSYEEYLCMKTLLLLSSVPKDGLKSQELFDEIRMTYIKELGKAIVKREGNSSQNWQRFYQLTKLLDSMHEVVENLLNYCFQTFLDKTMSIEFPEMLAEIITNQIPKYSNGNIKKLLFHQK", "experiment": "GR-EFC Redistribution (AID 451; calls by dose curve; on all read-outs here: potency means the concentration at half of the fitted maximal effect)", "conditions": "CHO-K1 GR-EFC translocation, beta-gal luminescence, 2 h", "method_in_brief": "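CHO-K1 cells stably expressing nuclear-localized β-gal enzyme acceptor and GR fused C-terminally to the enzyme donor fragment; ligand-driven nuclear translocation restores β-gal by complementation. Compounds titrated up to 46 uM final, 2 h at 37 °C; luminescence read.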"}, "[6]": {"biological_target": "Mitogen-activated protein kinase 10 (Mus musculus) (UniProt Q61831)", "experiment": "JNK3 AlphaScreen Assay (AID 530); on all read-outs here: on the % scale 0 is the no-effect control and ±100 the full control effect", "conditions": "JNK3 lysate, c-Jun phosphorylation; series mostly up to 57.1 µM", "method_in_brief": "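JNK3 came from HepG2 lysates pre-activated with IL-1beta and TNF-alpha and phosphorylated biotinylated GST-cJun (1-79) at 10 uM ATP, pH 7.6, room temperature. Compounds were titrated. AlphaScreen signal used anti-phospho-cJun (Ser73) antibody.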"}, "[7]": {"biological_target": "3',5'-cyclic-AMP phosphodiesterase 4B (Homo sapiens) (UniProt Q07343)", "sequence (Q07343 whole entry, looked up)": "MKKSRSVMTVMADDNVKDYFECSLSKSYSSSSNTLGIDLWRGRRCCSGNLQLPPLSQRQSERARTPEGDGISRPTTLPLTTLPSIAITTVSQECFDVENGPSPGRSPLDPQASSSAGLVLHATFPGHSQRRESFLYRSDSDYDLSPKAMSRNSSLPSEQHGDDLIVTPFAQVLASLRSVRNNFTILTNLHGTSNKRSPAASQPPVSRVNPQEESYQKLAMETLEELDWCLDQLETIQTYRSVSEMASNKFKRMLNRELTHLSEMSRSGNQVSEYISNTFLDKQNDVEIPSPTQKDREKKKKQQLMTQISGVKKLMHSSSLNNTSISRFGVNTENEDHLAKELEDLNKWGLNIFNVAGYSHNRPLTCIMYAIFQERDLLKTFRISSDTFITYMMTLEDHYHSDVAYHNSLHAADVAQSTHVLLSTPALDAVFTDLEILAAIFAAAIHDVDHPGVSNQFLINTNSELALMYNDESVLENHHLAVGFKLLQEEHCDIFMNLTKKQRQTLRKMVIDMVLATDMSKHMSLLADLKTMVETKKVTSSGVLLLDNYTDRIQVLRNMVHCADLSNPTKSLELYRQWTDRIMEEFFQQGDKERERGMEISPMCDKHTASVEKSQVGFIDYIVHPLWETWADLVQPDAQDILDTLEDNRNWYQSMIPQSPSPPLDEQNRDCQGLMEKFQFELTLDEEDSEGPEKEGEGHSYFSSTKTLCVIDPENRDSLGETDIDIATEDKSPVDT", "experiment": "qHTS Assay for Inhibitors of PDE-IV (AID 607; active means well fitted activation curve with a large enough effect in the main read-out, with a control signal flat, not every such curve was filed as active; on all read-outs here: % of control where 0% means no effect)", "conditions": "HEK293 ACTOne CNG channel cells, membrane potential fluorescence; series mostly up to 22.9 µM", "method_in_brief": "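ACTOne HEK293 cells carry a modified cAMP-gated CNG channel and express endogenous PDE4; plated 1000 cells/well, compounds up to 22.9 uM final. Membrane-potential dye fluorescence (ex 535/em 590) was read; parental cells received 10 uM forskolin + 100 uM RO 20-1724.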"}, "[8]": {"experiment": "qHTS Assay for Lipid Storage Modulators (AID 1519; calls by dose curve)", "conditions": "Drosophila S3 cells, BODIPY lipid droplet/cell ratio, laser cytometry, cells loaded with oleic acid; for activity change, negative = inhibition: at 57.5 µM (top of the series)", "method_in_brief": "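Cells seeded at 5,000 per well were treated with compounds over a concentration series and loaded with oleic acid (400 uM, as added). Lipid droplet fluorescence (488 nm excitation, 500-530 nm channel) was read by laser-scanning cytometry and normalized to 20 uM Triacsin C.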"}, "[9]": {"experiment": "Primary qHTS for small molecule stabilizers of the endoplasmic reticulum resident proteome: Secreted ER Calcium Modulated Protein (SERCaMP) assay (AID 1508630; active means well fitted curve in the direction sought with a large enough effect; an effect the other way counts as inactive or inconclusive; further: on the % scale 0 is the no-effect control and ±100 the full control effect)", "conditions": "SH-SY5Y GLuc-SERCaMP (Gaussia luciferase released on ER calcium loss) secretion, thapsigargin, luminescence; series mostly up to 38.4 µM", "method_in_brief": "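GLuc-SERCaMP-expressing SH-SY5Y cells, pretreated 16 h with compound, are challenged with thapsigargin to empty ER calcium stores; after 4 h, coelenterazine is added directly to the medium and luminescence is imaged.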"}, "[10]": {"biological_target": "Cytochrome P450 3A4 (Homo sapiens) (UniProt P08684)", "sequence (P08684 whole entry, looked up)": "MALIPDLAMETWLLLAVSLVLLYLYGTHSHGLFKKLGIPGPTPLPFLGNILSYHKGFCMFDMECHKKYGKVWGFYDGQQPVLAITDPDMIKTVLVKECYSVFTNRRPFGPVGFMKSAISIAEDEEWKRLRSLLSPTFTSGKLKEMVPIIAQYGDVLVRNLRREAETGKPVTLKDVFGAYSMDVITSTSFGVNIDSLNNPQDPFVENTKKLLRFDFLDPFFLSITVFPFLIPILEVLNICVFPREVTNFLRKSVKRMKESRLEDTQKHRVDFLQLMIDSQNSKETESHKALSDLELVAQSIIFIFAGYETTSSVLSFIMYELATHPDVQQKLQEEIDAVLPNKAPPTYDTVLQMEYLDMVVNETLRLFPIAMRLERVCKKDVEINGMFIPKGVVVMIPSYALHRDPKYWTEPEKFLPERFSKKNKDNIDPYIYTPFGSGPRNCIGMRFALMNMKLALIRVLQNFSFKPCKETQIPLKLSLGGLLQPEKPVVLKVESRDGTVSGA", "experiment": "qHTS Assay for Inhibitors and Substrates of Cytochrome P450 3A4 (AID 884; active means well fitted curve in the direction sought with a large enough effect; an effect the other way counts as inactive or inconclusive; further: nearly all actives have a fitted effect of over 50% in size; further: potency means the concentration at half of the fitted maximal effect)", "conditions": "recombinant CYP3A4, Luciferin-PPXE luminescence; series mostly up to 57.1 µM", "method_in_brief": "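20 nM human CYP3A4 with 25 uM Luciferin-PPXE (at KM) in 200 mM KPO4, preincubated 10 min with compound; NADPH regeneration started a 60 min RT reaction. Luciferin detected by luminescence, normalized to 57 uM ketoconazole as full inhibition.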"}, "[11]": {"biological_target": "Cytochrome P450 3A4 (Homo sapiens) (UniProt P08684)", "experiment": "qHTS Assay for Activators of Cytochrome P450 3A4 (AID 885; active means well fitted curve in the direction sought with a large enough effect; an effect the other way counts as inactive or inconclusive; further: nearly all actives have a fitted effect of over 65% in size; further: potency means the concentration at half of the fitted maximal effect)", "conditions": "recombinant CYP3A4, Luciferin-PPXE luminescence, 60 min; series mostly up to 57.1 µM", "method_in_brief": "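20nM CYP3A4 + 25uM Luciferin-PPXE (=KM), 200mM KPO4; cpd 10 min RT; NADPH regen, 60 min RT; stop w/ detection buffer, 20 min; luminescence. Normalized to 57 uM ketoconazole.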"}, "[12]": {"experiment": "qHTS Assay for Identification of Small Molecule Agonists for Hypoxia Response Element Signaling Pathway (AID 914; active means well fitted activation curve with a large enough effect in the signal ratio, with a control signal flat, not every such curve was filed as active; the % refers to the signal ratio; further: % of control where 0% means no effect)", "conditions": "ME-180 HRE-bla reporter, beta-lactamase ratio, CoCl2, 17 h; activation: stronger effect = higher value", "method_in_brief": "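Positive modulation of EC50 CoCl2-induced hypoxia response element signaling is measured in ME-180 cells with a beta-lactamase reporter. Compounds are titrated, incubation runs 17 hours, and %Activity derives from the blue/green ratio.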"}, "[13]": {"conditions": "measured here: cell count channel max response"}, "[14]": {"conditions": "measured here: lipid channel max response"}}, "note": "Inconclusive results are not listed. The source made the active and inactive calls. Unless noted, the call rests on the fitted dose curve; in most records, active means well fitted curve in either direction with a large enough effect (not every such curve was filed as active); inconclusive means small, poorly fitted or top-dose-only effect, or another doubt; inactive means flat fitted curve, though single readings scatter.", "data": [{"smiles": "O=C(c1csnn1)N1CCC[C@@]2(CCN(C(c3ccccc3)c3ccccc3)C2)C1", "values": [{"measurement": "Potency", "setting": "[1]", "value": "> 11.4 µM (inactive)"}, {"measurement": "activity change, negative = inhibition", "setting": "[2]", "value": "8.26% (inactive)"}, {"measurement": "activity change, negative = inhibition", "setting": "[3]", "value": "29.4% (inactive)"}, {"measurement": "activity, negative = inhibition", "setting": "[4]", "value": "26.4% (inactive)"}, {"measurement": "Potency", "setting": "[5]", "value": "> 46 µM (inactive)"}, {"measurement": "Potency", "setting": "[6]", "value": "inactive"}, {"measurement": "Potency", "setting": "[7]", "value": "inactive"}, {"measurement": "activity change, negative = inhibition", "setting": "[8]", "value": "-19.7% (inactive)"}, {"measurement": "max response", "setting": "[8]; [13]", "value": -5.14, "unit": "%"}, {"measurement": "max response", "setting": "[8]; [14]", "value": -20.5, "unit": "%"}, {"measurement": "outcome", "setting": "[9]", "value": "inactive"}]}, {"smiles": "N#Cc1ccc(CN2CC[C@@]3(CCCN(C(=O)c4cnccn4)C3)C2)cc1", "values": [{"measurement": "Potency", "setting": "[1]", "value": "> 11.4 µM (inactive)"}, {"measurement": "activity change, negative = inhibition", "setting": "[2]", "value": "-8.73% (inactive)"}, {"measurement": "activity change, negative = inhibition", "setting": "[3]", "value": "1.72% (inactive)"}, {"measurement": "activity, negative = inhibition", "setting": "[4]", "value": "4.34% (inactive)"}, {"measurement": "Potency", "setting": "[5]", "value": "> 46 µM (inactive)"}, {"measurement": "Potency", "setting": "[6]", "value": "inactive"}, {"measurement": "Potency", "setting": "[7]", "value": "inactive"}, {"measurement": "activity change, negative = inhibition", "setting": "[8]", "value": "2.06% (inactive)"}, {"measurement": "max response", "setting": "[8]; [13]", "value": 12.2, "unit": "%"}, {"measurement": "max response", "setting": "[8]; [14]", "value": 18.2, "unit": "%"}, {"measurement": "outcome", "setting": "[9]", "value": "inactive"}]}, {"smiles": "N#Cc1cccc(NC(=O)N2CC3(CCN(C(=O)c4cccc(F)c4)CC3)C2)c1", "values": [{"measurement": "Potency", "setting": "[1]", "value": "> 11.4 µM (inactive)"}, {"measurement": "activity change, negative = inhibition", "setting": "[2]", "value": "-1.48% (inactive)"}, {"measurement": "activity change, negative = inhibition", "setting": "[3]", "value": "8.8% (inactive)"}, {"measurement": "activity, negative = inhibition", "setting": "[4]", "value": "-8.78% (inactive)"}, {"measurement": "Potency", "setting": "[5]", "value": "> 46 µM (inactive)"}, {"measurement": "Potency", "setting": "[6]", "value": "inactive"}, {"measurement": "Potency", "setting": "[7]", "value": "inactive"}, {"measurement": "Potency", "setting": "[10]", "value": "inactive"}, {"measurement": "Potency", "setting": "[11]", "value": "10 µM (active)"}, {"measurement": "activity change, negative = inhibition", "setting": "[8]", "value": "4.13% (inactive)"}, {"measurement": "max response", "setting": "[8]; [13]", "value": 17, "unit": "%"}, {"measurement": "max response", "setting": "[8]; [14]", "value": 25.1, "unit": "%"}, {"measurement": "outcome", "setting": "[9]", "value": "inactive"}]}, {"smiles": "O=C(Nc1ccccc1)N1CC2(CCN(S(=O)(=O)c3ccccc3)CC2)C1", "values": [{"measurement": "Potency", "setting": "[1]", "value": "> 11.4 µM (inactive)"}, {"measurement": "activity change, negative = inhibition", "setting": "[2]", "value": "-1.41% (inactive)"}, {"measurement": "activity change, negative = inhibition", "setting": "[3]", "value": "16.1% (inactive)"}, {"measurement": "activity, negative = inhibition", "setting": "[4]", "value": "-2.14% (inactive)"}, {"measurement": "Potency", "setting": "[5]", "value": "> 46 µM (inactive)"}, {"measurement": "Potency", "setting": "[6]", "value": "inactive"}, {"measurement": "Potency", "setting": "[7]", "value": "inactive"}, {"measurement": "activation", "setting": "[12]", "value": "-12.4% (inactive)"}, {"measurement": "activity change, negative = inhibition", "setting": "[8]", "value": "-5.83% (inactive)"}, {"measurement": "max response", "setting": "[8]; [13]", "value": 0.332, "unit": "%"}, {"measurement": "max response", "setting": "[8]; [14]", "value": -5.36, "unit": "%"}, {"measurement": "outcome", "setting": "[9]", "value": "inactive"}]}, {"smiles": "COc1ccc(C(=O)N2CCC[C@@]3(CCN(CC(C)C)C3)C2)cc1", "values": [{"measurement": "Potency", "setting": "[1]", "value": "> 11.4 µM (inactive)"}, {"measurement": "activity change, negative = inhibition", "setting": "[2]", "value": "-12.8% (inactive)"}, {"measurement": "activity change, negative = inhibition", "setting": "[3]", "value": "-2.79% (inactive)"}, {"measurement": "activity, negative = inhibition", "setting": "[4]", "value": "-10.6% (inactive)"}, {"measurement": "Potency", "setting": "[5]", "value": "> 46 µM (inactive)"}, {"measurement": "Potency", "setting": "[6]", "value": "inactive"}, {"measurement": "Potency", "setting": "[7]", "value": "inactive"}, {"measurement": "Potency", "setting": "[10]", "value": "7.94 µM (active)"}, {"measurement": "Potency", "setting": "[11]", "value": "inactive"}, {"measurement": "activity change, negative = inhibition", "setting": "[8]", "value": "2.82% (inactive)"}, {"measurement": "max response", "setting": "[8]; [13]", "value": 8.22, "unit": "%"}, {"measurement": "max response", "setting": "[8]; [14]", "value": 13.2, "unit": "%"}, {"measurement": "outcome", "setting": "[9]", "value": "inactive"}]}, {"smiles": "O=C(c1cccc(F)c1)N1CCC2(CC1)CN(c1ncccn1)C2", "values": [{"measurement": "Potency", "setting": "[1]", "value": "> 11.4 µM (inactive)"}, {"measurement": "activity change, negative = inhibition", "setting": "[2]", "value": "1.82% (inactive)"}, {"measurement": "activity change, negative = inhibition", "setting": "[3]", "value": "-6.5% (inactive)"}, {"measurement": "activity, negative = inhibition", "setting": "[4]", "value": "-6.7% (inactive)"}, {"measurement": "Potency", "setting": "[5]", "value": "> 46 µM (inactive)"}, {"measurement": "Potency", "setting": "[6]", "value": "inactive"}, {"measurement": "Potency", "setting": "[7]", "value": "inactive"}, {"measurement": "Potency", "setting": "[10]", "value": "inactive"}, {"measurement": "Potency", "setting": "[11]", "value": "25.1 µM (active)"}, {"measurement": "activity change, negative = inhibition", "setting": "[8]", "value": "1.3% (inactive)"}, {"measurement": "max response", "setting": "[8]; [13]", "value": 1.53, "unit": "%"}, {"measurement": "max response", "setting": "[8]; [14]", "value": 3.53, "unit": "%"}, {"measurement": "outcome", "setting": "[9]", "value": "inactive"}]}]}
